Cruzain Triton: cruzain (T. cruzi) inhibition with detergent; purified cruzain, Z-FR-AMC fluorescence, 0.01% Triton; Potency, µM, for the others: max response, negative = inhibition, actives largely listed as inhibitors; P25779; AID 1478; 200,000 compounds, 0.43% hits;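 further: plate controls were neutral wells for no effect and buffer without enzyme for full effect; nearly all actives have a fitted effect of over 40% in size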
Target sequence (P25779 123-467 limits assumed): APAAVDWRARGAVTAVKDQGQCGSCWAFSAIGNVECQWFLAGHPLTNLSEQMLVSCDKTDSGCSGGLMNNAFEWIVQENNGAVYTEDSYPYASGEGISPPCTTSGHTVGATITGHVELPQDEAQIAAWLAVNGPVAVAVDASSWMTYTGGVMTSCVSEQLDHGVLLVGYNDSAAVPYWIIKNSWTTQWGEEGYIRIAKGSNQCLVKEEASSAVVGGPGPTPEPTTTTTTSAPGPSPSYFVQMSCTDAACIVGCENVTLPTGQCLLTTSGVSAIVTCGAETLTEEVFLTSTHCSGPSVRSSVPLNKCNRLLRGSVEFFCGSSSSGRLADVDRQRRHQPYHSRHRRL
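Sodium acetate buffer (100 mM, pH 5.5) containing 5 mM DTT and 0.01% Triton X-100 hosted 1.5 nM cruzain and test compound for 15 min at room temperature. Cleavage of 2 uM Z-FR-AMC was then tracked by fluorescence.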
Cruzain noTriton: cruzain (T. cruzi) inhibition without detergent; purified cruzain, Z-FR-AMC fluorescence, no detergent; Potency, µM, without a hit: max response, negative = inhibition, hits mostly inhibitors; 200,000 compounds, 2.3% hits; AID 1476;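 further: plate controls were enzyme without inhibitor for no effect and buffer without enzyme for full effect; nearly all actives have a fitted effect of over 40% in size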
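Detergent-free condition (0.00005% Triton X-100) in acetate buffer pH 5.5 with DTT. 1.5 nM enzyme and compound were pre-mixed 15 min, then 2 uM Z-FR-AMC substrate added; reaction progress from fluorescence change between first and third reads (60 s).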
* = called active by the depositor. A selection: hits, their analogues and other compounds. The true share with any hit is near 2.4%. The call rests on the fitted dose curve; in most records, active means well fitted curve in the direction sought with a large enough effect; inconclusive means small, poorly fitted or top-dose-only effect, or another doubt; inactive means no such curve, though single readings can be large; an effect the other way counts as inactive or inconclusive. Potency means the concentration at half of the fitted maximal effect.

Results for COc1ccccc1NC(=O)c1c(C)cc(C)nc1SCC(=O)Nc1ccc(C)cc1 ?
Cruzain Triton: -6%; Cruzain noTriton: -6%

How did COc1cccc(Cn2cnc3c(NS(=O)(=O)c4cc(Cl)ccc4Cl)c(C)c(C)cc32)c1 do in these assays?
Cruzain Triton: -6%; Cruzain noTriton: inconclusive

What do the screens show for `FC(F)(F)c1cc(-c2ccccc2)nc2cc(-c3ccccc3)nn12`?
Cruzain Triton: 2%; Cruzain noTriton: -11%

Results for CC1(C)C(C=C(Cl)Cl)C1C(=O)Nc1ccc([N+](=O)[O-])cc1 (stereo not drawn) ?
Cruzain Triton: 13µM*; Cruzain noTriton: 10µM*

How did Cc1ccc(C(CC(=O)Nc2cc(C)cc(C)c2)N2Cc3ccccc3C2=O)cc1 (stereo not drawn) do in these assays?
Cruzain Triton: -6%; Cruzain noTriton: -7%

How did O=C1C2=C(Nc3cc([N+](=O)[O-])ccc3N2)O[C@@H]1c1ccc([C@H]2OC3=C(Nc4ccc([N+](=O)[O-])cc4N3)C2=O)cc1 do in these assays?
Cruzain Triton: -3%; Cruzain noTriton: -4%

What do the screens show for `CCOC(=O)N1CCN(C(=O)Cc2ccc(Cl)cc2)CC1`?
Cruzain Triton: 7%; Cruzain noTriton: -2%

What do the screens show for `COCCn1c(=N)c(C(=O)NCc2ccco2)cc2c(=O)n3ccccc3nc21`?
Cruzain Triton: -5%; Cruzain noTriton: inconclusive

How did Cc1c(C(=O)N(Cc2ccc(N(C)C)cc2)Cc2ccco2)oc2cc(Br)ccc12 do in these assays?
Cruzain Triton: -3%; Cruzain noTriton: -9%

What do the screens show for `O=C(/C=C/c1ccco1)NC(=S)Nc1nc(-c2ccc(Cl)cc2)cs1`?
Cruzain Triton: -2%; Cruzain noTriton: 5µM*

How did Cc1cc(C=C2C(=O)c3ccccc3C2=O)c(C)n1-c1ccccc1 do in these assays?
Cruzain Triton: -4%; Cruzain noTriton: inconclusive

What do the screens show for `Cc1cc(C)cc(OCC(=O)Nc2ccc(N3CCCC3)cc2)c1`?
Cruzain Triton: inconclusive; Cruzain noTriton: 4µM*

What do the screens show for `O=C(OCC1OC(OC(=O)c2cc(O)c(O)c(OC(=O)c3cc(O)c(O)c(O)c3)c2)[C@@H](OC(=O)c2cc(O)c(O)c(OC(=O)c3cc(O)c(O)c(O)c3)c2)C(OC(=O)c2cc(O)c(O)c(OC(=O)c3cc(O)c(O)c(O)c3)c2)C1OC(=O)c1cc(O)c(O)c(OC(=O)c2cc(O)c(O)c(O)c2)c1)c1cc(O)c(O)c(OC(=O)c2cc(O)c(O)c(O)c2)c1` (stereo partly drawn)?
Cruzain Triton: 16µM*; Cruzain noTriton: 7.9µM*

What do the screens show for `O=c1c(N2CCc3ccccc3C2)csc2ccc(F)cc12`?
Cruzain Triton: -4%; Cruzain noTriton: 3%

How did O=C(CNc1ccc2ccccc2c1)N/N=C/c1cc2ccccc2nc1Cl do in these assays?
Cruzain Triton: -14%; Cruzain noTriton: 25µM*

How did Cc1cc(C)c(NC(=O)Cn2c(=O)n(CCC(C)C)c(=O)c3cccnc32)c(C)c1 do in these assays?
Cruzain Triton: 1%; Cruzain noTriton: -10%

What do the screens show for `COc1ccc(CNc2ncnc3ccc(-c4ccc(N(C)C)cc4)cc23)c(OC)c1`?
Cruzain Triton: -1%; Cruzain noTriton: inconclusive

How did O=S(=O)(c1ccc(Br)cc1)N1CCn2cccc2C1c1ccc(Br)cc1 (stereo not drawn) do in these assays?
Cruzain Triton: -2%; Cruzain noTriton: inconclusive

Results for Cc1ccc(S(=O)(=O)O[C@H]2CC(C(C)(C)C)CC[C@@H]2c2ccccc2)cc1 (stereo partly drawn) ?
Cruzain Triton: 1%; Cruzain noTriton: -5%

Results for Cc1[nH]n(-c2ncc(-c3ccc(Cl)cc3)s2)c(=O)c1C(c1ccc(Cl)cc1)C(C#N)C#N (stereo not drawn) ?
Cruzain Triton: inconclusive; Cruzain noTriton: 3.2µM*

Results for Cc1cccc(NC(=S)NC(=O)c2cc(-c3ccccc3)nc3ccccc23)c1 ?
Cruzain Triton: 8%; Cruzain noTriton: 20µM*

How did CCCCC[C@H](O)/C=C/[C@@H]1[C@@H](C/C=C\CCCC(=O)O)[C@@H](O)C[C@H]1O do in these assays?
Cruzain Triton: 0%; Cruzain noTriton: inconclusive

How did CCn1c2ccccc2c2cc(/C=N/NC(=O)c3ccccc3C)ccc21 do in these assays?
Cruzain Triton: -21%; Cruzain noTriton: 32µM*

What do the screens show for `COc1ccccc1-c1cc(C(=O)Nc2sc3c(c2C#N)CCC(C)C3)c2ccccc2n1` (stereo not drawn)?
Cruzain Triton: 1%; Cruzain noTriton: 3.2µM*

How did COc1ccc(CCC(=O)NC2CC(=O)N(c3ccc(C)c(C)c3)C2)cc1 (stereo not drawn) do in these assays?
Cruzain Triton: 2%; Cruzain noTriton: 8%

Results for O=C(c1ccc(S(=O)(=O)N2CCCCC2)cc1)c1nnc(-c2ccc(Cl)cc2)o1 ?
Cruzain Triton: 2%; Cruzain noTriton: -13%

What do the screens show for `Cc1ccc(-c2nc3cccnc3s2)cc1NC(=O)Cc1ccccc1`?
Cruzain Triton: 3%; Cruzain noTriton: 25%

How did COC(=O)c1sc(-c2ccccc2)cc1NC(=O)c1ccc(F)cc1 do in these assays?
Cruzain Triton: -3%; Cruzain noTriton: 10µM*

Results for CCc1ccc(NC(=O)N(Cc2ccc(C)cc2)Cc2cccn2-c2nnc(N3CCCC3=O)s2)cc1 ?
Cruzain Triton: -3%; Cruzain noTriton: -10%

What do the screens show for `CCOC(=O)c1cccc(NC(=O)CSc2ncc3c(n2)-c2ccc(Cl)cc2N(Cc2ccccc2)S3(=O)=O)c1`?
Cruzain Triton: -4%; Cruzain noTriton: -27%

What do the screens show for `CCOC(=O)c1ccc(CN(Cc2ccc(F)cc2)S(=O)(=O)c2cc(C(=O)Nc3cccc(C(F)(F)F)c3)ccc2F)cc1`?
Cruzain Triton: 1%; Cruzain noTriton: inconclusive

How did CCOc1ccc(-c2cn3c(n2)sc2cc(C(=O)NCCCN4CCCCCC4)ccc23)cc1 do in these assays?
Cruzain Triton: -2%; Cruzain noTriton: 3%

How did CCn1c(NC(=S)Nc2ccccc2)nc2ccccc21 do in these assays?
Cruzain Triton: -2%; Cruzain noTriton: 25µM*

How did N#CCCN/N=C(/Cc1nc2ccccc2[nH]1)c1ccc(Cl)cc1 do in these assays?
Cruzain Triton: -1%; Cruzain noTriton: 25µM*

Results for Clc1ccc(-c2csc(=Nc3ccccc3)n2Cc2ccc3c(c2)OCO3)cc1 ?
Cruzain Triton: -3%; Cruzain noTriton: 3%

What do the screens show for `CCN(CC)C(=O)N1CCn2c(nc3ccccc32)C1`?
Cruzain Triton: -1%; Cruzain noTriton: -1%

Compound activity (PubChem)
